# Source: PMC7862700, “An all-to-all approach to the identification of sequence-specific readers for epigenetic DNA modifications on cytosine”
# Experiments:
# Assay in all cases: DAPPL (digital affinity profiling via proximity ligation, sequencing); 10 mM Tris-HCl pH 7.5, 50 mM NaCl, 1 mM DTT, 4% glycerol, room temperature, 30 min; GST-TFs on glutathione beads, 16-mer random dsDNA library, 0.1% formaldehyde crosslink after washing; high values mean tight binding
# Conditions in all cases: protein: recombinant; tags: N-terminal GST; dsDNA, one strand shown
# FLI1 = molecular target: T1, FLI1 (Homo sapiens, UniProt Q01543 1-452)
# T1 sequence: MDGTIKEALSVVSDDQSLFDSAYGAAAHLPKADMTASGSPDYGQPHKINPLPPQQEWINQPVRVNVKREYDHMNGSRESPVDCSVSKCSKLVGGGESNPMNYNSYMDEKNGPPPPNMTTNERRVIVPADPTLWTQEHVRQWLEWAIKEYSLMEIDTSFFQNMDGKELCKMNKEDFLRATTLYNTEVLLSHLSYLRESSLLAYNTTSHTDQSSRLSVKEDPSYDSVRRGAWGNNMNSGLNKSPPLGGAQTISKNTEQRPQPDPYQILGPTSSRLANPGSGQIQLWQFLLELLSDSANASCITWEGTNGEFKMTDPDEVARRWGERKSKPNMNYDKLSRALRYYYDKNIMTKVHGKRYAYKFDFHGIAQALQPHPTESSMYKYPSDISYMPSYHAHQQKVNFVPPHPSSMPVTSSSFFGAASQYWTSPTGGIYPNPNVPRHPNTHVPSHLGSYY
# Method in brief: (§1)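 Binding signal is defined as a hexamer's read frequency for one factor over its frequency for the tag-only sample. To obtain reads, GST-fused human transcription factors were expressed in yeast, captured on glutathione beads, barcoded with DNA and pooled with that sample. Pools met 200 nmole of a 16-mer random double-stranded DNA library in Tris/NaCl/DTT/glycerol buffer for 30 min at room temperature before washing, 0.1% formaldehyde crosslinking, proximity ligation (BsaI/T4 ligase, 1 h, 37 °C), PCR and Illumina NextSeq500 sequencing.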
# ELK1 = molecular target: T2, ELK1 (Homo sapiens, UniProt P19419 1-428)
# T2 sequence: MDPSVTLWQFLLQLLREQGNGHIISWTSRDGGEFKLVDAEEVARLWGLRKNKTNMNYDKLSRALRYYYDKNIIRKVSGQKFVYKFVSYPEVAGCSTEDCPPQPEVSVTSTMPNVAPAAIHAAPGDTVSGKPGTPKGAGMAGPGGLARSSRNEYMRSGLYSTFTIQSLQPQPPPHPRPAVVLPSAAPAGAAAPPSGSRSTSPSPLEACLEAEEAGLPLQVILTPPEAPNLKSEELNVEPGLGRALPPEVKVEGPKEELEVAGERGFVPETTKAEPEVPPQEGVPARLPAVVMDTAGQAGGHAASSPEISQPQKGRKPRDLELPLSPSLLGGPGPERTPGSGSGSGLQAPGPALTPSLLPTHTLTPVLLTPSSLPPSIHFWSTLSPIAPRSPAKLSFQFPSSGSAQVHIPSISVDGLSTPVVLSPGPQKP
# Method in brief: as §1
# GABPA = molecular target: T3, GABPA (Homo sapiens, UniProt Q06546 1-454)
# T3 sequence: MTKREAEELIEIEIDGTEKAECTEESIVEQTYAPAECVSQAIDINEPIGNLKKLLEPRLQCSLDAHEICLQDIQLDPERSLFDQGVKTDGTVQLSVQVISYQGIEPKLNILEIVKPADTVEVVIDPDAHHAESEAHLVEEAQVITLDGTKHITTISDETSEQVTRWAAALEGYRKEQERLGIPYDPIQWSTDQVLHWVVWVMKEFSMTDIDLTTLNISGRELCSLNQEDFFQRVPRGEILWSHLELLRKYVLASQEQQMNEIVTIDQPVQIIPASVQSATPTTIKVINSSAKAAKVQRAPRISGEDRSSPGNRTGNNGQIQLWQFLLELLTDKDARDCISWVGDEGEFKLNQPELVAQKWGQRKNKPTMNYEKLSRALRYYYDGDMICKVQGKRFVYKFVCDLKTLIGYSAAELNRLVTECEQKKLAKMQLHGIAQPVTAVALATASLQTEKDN
# Method in brief: as §1
# ERG = molecular target: T4, ERG (Homo sapiens, UniProt P11308 1-479)
# T4 sequence: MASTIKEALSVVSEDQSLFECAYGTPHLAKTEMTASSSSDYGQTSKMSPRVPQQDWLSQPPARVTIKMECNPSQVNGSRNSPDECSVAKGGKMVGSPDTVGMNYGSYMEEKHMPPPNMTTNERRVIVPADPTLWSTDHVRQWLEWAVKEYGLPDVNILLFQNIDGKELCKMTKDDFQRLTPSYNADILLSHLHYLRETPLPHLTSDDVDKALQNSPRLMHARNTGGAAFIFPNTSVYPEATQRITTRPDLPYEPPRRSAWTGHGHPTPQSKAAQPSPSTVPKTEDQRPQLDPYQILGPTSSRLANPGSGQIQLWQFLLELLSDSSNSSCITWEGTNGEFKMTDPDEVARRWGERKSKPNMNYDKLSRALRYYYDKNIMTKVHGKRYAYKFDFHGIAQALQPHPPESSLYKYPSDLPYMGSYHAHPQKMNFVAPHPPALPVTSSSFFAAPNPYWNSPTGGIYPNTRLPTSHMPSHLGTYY
# Method in brief: as §1
# ELF1 = ELF1 (Homo sapiens, UniProt P32519 1-619)
# Method in brief: as §1
# EHF = molecular target: T5, EHF (Homo sapiens, UniProt Q9NZC4 1-300)
# T5 sequence: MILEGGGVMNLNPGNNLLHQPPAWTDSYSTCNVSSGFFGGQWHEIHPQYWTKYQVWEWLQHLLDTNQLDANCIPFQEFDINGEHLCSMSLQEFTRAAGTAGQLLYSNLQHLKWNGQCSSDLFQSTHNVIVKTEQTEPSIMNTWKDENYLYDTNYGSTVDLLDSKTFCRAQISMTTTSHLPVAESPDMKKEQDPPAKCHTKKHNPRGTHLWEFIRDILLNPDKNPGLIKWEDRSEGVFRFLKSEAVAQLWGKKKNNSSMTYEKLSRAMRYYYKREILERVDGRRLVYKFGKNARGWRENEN
# Method in brief: as §1
# SPI1 = SPI1 (Homo sapiens, UniProt P17947 1-270)
# Method in brief: as §1
# SPIB = SPIB (Homo sapiens, UniProt Q01892 1-262)
# Method in brief: as §1
# ELK3 = molecular target: T6, ELK3 (Homo sapiens, UniProt P41970 1-407)
# T6 sequence: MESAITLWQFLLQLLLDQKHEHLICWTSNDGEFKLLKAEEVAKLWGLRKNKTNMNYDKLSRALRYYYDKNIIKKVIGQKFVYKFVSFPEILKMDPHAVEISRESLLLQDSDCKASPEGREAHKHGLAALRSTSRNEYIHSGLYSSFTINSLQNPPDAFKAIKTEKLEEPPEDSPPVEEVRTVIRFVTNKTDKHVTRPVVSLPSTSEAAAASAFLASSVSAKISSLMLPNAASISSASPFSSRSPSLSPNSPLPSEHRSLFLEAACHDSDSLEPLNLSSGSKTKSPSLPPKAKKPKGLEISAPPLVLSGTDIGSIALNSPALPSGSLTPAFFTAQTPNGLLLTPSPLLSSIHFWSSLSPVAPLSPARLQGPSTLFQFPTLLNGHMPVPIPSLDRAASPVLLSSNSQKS
# Method in brief: as §1
# Sequence of ELF1 (P32519 whole entry): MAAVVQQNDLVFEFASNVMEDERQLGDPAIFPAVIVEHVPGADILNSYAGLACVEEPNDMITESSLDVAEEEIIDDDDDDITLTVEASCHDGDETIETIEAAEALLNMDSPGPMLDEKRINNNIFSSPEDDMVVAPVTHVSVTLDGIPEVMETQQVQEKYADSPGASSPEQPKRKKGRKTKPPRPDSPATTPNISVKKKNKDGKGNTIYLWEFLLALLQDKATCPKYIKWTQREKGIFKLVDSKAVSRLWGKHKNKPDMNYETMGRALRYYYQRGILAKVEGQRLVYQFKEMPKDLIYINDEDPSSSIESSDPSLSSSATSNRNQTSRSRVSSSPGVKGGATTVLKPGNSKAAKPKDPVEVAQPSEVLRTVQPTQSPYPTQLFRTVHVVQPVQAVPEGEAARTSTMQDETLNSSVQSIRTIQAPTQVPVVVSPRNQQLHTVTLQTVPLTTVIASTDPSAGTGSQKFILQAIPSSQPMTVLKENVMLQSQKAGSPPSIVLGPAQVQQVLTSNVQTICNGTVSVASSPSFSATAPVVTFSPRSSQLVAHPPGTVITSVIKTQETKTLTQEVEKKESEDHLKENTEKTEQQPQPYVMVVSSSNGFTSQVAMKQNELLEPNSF
# Sequence of SPIB (Q01892 whole entry): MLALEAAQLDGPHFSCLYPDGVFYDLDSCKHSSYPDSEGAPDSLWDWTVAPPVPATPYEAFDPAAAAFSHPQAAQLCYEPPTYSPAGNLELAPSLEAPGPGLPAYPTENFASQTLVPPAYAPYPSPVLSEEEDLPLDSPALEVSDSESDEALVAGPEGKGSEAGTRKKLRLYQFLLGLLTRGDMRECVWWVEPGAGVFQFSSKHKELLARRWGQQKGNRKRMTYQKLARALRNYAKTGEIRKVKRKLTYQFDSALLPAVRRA
sequence,measurement,setting,value
GCGATG,binding signal,FLI1,"1.2 fold enrichment (6-mer frequency, TF over GST control)"
same,binding signal,ELK1,"1.48 fold enrichment (6-mer frequency, TF over GST control)"
same,binding signal,GABPA,"1.37 fold enrichment (6-mer frequency, TF over GST control)"
same,binding signal,ERG,"1.23 fold enrichment (6-mer frequency, TF over GST control)"
same,binding signal,ELF1,"1.31 fold enrichment (6-mer frequency, TF over GST control)"
same,binding signal,EHF,"1.25 fold enrichment (6-mer frequency, TF over GST control)"
same,binding signal,SPI1,"1.34 fold enrichment (6-mer frequency, TF over GST control)"
same,binding signal,SPIB,"1.29 fold enrichment (6-mer frequency, TF over GST control)"
same,binding signal,ELK3,"1.31 fold enrichment (6-mer frequency, TF over GST control)"
